Data on eleven compounds can be found in PubChem BioAssay.

Chain of Torsin-1A-interacting protein 2 (Homo sapiens) (Q8NFQ8 whole entry, looked up): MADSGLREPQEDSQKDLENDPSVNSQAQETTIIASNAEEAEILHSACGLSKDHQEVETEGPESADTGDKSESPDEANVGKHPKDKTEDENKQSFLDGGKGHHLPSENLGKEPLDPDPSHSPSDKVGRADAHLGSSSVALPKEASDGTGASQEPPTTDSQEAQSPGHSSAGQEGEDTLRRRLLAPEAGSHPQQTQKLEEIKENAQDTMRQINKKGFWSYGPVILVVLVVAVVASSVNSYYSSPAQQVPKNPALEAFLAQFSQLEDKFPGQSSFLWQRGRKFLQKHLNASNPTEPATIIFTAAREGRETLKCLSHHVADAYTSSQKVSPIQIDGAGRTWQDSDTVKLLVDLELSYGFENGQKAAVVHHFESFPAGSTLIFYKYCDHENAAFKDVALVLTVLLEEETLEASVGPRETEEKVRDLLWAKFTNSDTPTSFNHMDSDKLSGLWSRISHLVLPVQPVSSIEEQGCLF

The experiment concerns the target Torsin-1A-interacting protein 2 (Homo sapiens) (UniProt Q8NFQ8). Kind of experiment: small molecules binding lysate-expressed LULL1 – cell lysate, human LULL1 lysate, 635/667 nm fluorescence, primary screen (AID 1092).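 Note: probe is lysate of COS7 cells overexpressing human LULL1; score merges per-feature 667 nm fluorescence with signal-to-noise.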 The settings on record: small-molecule microarray, hLULL1 lysate binding, 635 nm fluorescence; higher = more signal.
Take `COCCOC(=O)N1C(=O)[C@@]2(c3cc(C#Cc4ccc(OC)cc4)ccc31)[C@H](C(=O)Nc1nc3ccccc3s1)[C@H]1C(=O)O[C@H](c3ccccc3)[C@H](c3ccccc3)N1[C@@H]2c1ccc(O)cc1`: the composite z-score came out at 2.74. With `COc1ccc(C#Cc2ccc3c(c2)[C@]2(C(=O)N3)[C@H](c3ccc(O)cc3)N3[C@H](c4ccccc4)[C@H](c4ccccc4)OC(=O)[C@H]3[C@@H]2C(=O)O)cc1` the figure was 3.12; with `CC(C)C[C@@H]1NC(=O)[C@@H]2C[C@H](C(=O)NCCCCCN)[C@H](c3ccc(O)cc3)N2C1=O`, 2.57. Regarding `CN1C(=O)C2C=CC(C(O)c3ccc(F)cc3)N(Nc3ccccc3)C2C1=O` (stereo unspecified), the composite z-score is 3.69. With `CCC[C@@H]1C[C@@]1(CCC)[C@@H](NC(=O)OCc1ccccc1)c1ccc(-c2ccccc2)cc1` the figure was 0.543; with `COc1ccc(NC(=O)O[C@H]2[C@H](OC(=O)Nc3ccccc3)[C@H](OC(=O)Nc3ccccc3)[C@@H](OC)O[C@@H]2CO)cc1`, 2.66; with `CC(C)[Si](C#C[Si](C(C)C)(C(C)C)C(C)C)(O[C@H](C)c1cn([C@H](CO)Cc2ccccc2)nn1)C(C)C`, 1.76.

Compound `[N-]=[N+]=NCc1ccccc1[C@@H]1OC(c2ccc(OCCCO)cc2)=N[C@]1(CCS(=O)(=O)c1ccccc1)C(=O)NCC(O)CO` (stereo partly specified) yielded a composite z-score of 3.85. With `CCC(CC)C(O)C1C=CC2C(=O)N(c3ccccc3)C(=O)C2N1Nc1ccc(C(C)C)cc1` (stereo unspecified) the figure was 3.12; with `C=C(C)C1CCC(C(O)C2C=CC3C(=O)N(C)C(=O)C3N2N2CCCCC2)CC1` (stereo unspecified), 3.04. Compound `O=C1NC(=O)C2C1C=CC(C(O)c1cccc3ccccc13)N2Nc1ccc(Cl)cc1Cl` (stereo unspecified) registered a composite z-score of 3.04.
